Out of some 220,000 compounds screened, about 910 (0.41%) were called active. This excerpt belongs to a sample that is enriched for actives. Results with a measured potency or affinity are listed apart. Values without a mark were called inactive.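 Rule for the calls: active = primary inhibition above the hit cutoff, then over 50% inhibition at one or more dose response concentrations (cut at about 23% in these data, passing the limit was not always enough); inconclusive = conflicting primary data, or primary hits not chosen for dose response; inactive = low primary inhibition, or under 50% at every dose.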
Each compound was assayed against Aminopeptidase N (Plasmodium falciparum (isolate 3D7)) (UniProt O96935) (assay: malaria alanyl aminopeptidase activity blockers – biochemical, fluorogenic H-Leu-NHMec substrate, 1536-well (AID 1445;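 note: plate controls were DMSO full reaction for no effect and no enzyme background for full effect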)). Settings: recombinant M1AAP, H-Leu-NHMec fluorogenic kinetic assay; at 30 µM, stronger effect = higher value unless noted.
Sequence of Aminopeptidase N (Plasmodium falciparum (isolate 3D7)) (O96935 whole entry, looked up): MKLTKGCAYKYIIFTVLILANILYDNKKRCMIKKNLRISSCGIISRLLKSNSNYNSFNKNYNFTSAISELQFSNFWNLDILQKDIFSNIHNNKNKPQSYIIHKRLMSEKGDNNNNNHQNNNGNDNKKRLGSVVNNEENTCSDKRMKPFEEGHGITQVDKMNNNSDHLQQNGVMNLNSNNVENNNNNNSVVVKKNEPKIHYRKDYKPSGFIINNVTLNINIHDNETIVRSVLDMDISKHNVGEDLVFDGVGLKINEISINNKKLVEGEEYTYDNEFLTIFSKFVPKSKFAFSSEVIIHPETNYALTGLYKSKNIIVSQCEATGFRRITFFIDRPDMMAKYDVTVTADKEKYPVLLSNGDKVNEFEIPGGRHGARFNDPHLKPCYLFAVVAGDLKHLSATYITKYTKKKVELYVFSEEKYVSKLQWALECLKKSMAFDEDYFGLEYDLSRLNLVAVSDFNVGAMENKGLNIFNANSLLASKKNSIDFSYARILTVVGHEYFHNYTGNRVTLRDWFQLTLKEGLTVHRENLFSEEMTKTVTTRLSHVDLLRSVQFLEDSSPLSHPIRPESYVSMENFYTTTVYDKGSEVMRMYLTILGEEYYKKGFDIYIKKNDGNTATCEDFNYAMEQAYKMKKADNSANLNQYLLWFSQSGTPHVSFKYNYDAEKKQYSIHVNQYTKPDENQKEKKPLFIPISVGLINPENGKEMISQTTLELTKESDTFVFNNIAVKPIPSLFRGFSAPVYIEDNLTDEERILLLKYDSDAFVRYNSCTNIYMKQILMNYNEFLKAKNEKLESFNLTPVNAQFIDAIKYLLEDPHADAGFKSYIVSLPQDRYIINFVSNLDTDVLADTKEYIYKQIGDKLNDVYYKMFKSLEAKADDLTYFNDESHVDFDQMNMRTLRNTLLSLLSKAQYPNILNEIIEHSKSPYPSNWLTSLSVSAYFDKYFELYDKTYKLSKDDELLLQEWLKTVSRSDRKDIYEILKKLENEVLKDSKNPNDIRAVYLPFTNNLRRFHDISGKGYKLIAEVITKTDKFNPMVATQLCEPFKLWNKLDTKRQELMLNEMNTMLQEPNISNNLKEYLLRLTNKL

| SMILES | inhibition |
| --- | --- |
| O=C(Nc1ccccc1)N1CCn2c1nc1ccccc12 | 3.81% |
| Cc1cccc(NC(=O)CN2C(=O)S/C(=C\c3ccc(O)c([N+](=O)[O-])c3)C2=O)c1 | 22.4% |
| COc1ccccc1NS(=O)(=O)c1cccc(N2CC(O)=C(c3ccccc3)C2=N)c1 | 9.55% |
| O=C(O)CSc1cc(C(=O)c2ccccc2O)cn2c(=O)c3c(-c4ccccc4)csc3nc12 | 17.9% |
| O=C(O)Cc1c(-c2ccccc2)c2cc(Br)ccc2[nH]c1=O | 22.3% |
| CCN1CCN(Cc2cc(=O)oc3ccc(Cl)cc23)CC1 | 1.72% |
| O=C(N/N=C\c1ccc([N+](=O)[O-])o1)C1COc2ccccc2O1 (configuration not stated) | 15.2% |
| CCC(CC)C(=O)NN(C(=O)c1ccncc1)C1CC(=O)N(c2ccccc2)C1=O (configuration not stated) | 0.84% |
| Cc1cc(C(=O)OCn2nnc3ccccc3c2=O)c(C)n1-c1ccccc1 | 0.48% |
| O=C(NN1CCOCC1)c1sc2cccc(F)c2c1Cl | 4.71% |
| CCc1nnc(NC(=O)CSc2nnc(CNC(=O)c3ccc(OC)c(OC)c3)o2)s1 | 0.34% |
| CCCN(Cc1ccccc1)C(=S)Nc1ccc(C(C)=O)cc1 | 0.74% |
| COC(=O)c1ccc(COc2ncnc3c(Cl)cc(Cl)cc23)o1 | 1.47% |
| Cc1cccc(N2C(N)=C(C#N)C(C#N)(C#N)C2c2ccccc2)c1 (configuration not stated) | 7.85% |
| CC(C)CN1C(=O)/C(=C/c2c(N3CCc4ccccc4C3)nc3ccccn3c2=O)SC1=S | 2.88% |
| Cc1[nH]c2ccccc2c1/C=N/Nc1cccc(C(=O)O)c1 | 11.9% |
| FC(F)(F)c1nc2ccccc2[nH]1 | -1.24% |
| CC1=C(C#N)C(=O)NC(=O)/C1=C\c1ccc(-c2cc(C)c(C)cc2[N+](=O)[O-])o1 | 11.9% |
| Cc1cccc(C)c1NC(=O)c1sc(Cl)nc1C | -2.07% |
| COc1ccccc1NC(=O)C(C)NS(=O)(=O)c1ccc(Cl)cc1 (configuration not stated) | 0.77% |
| O=c1[nH]c(N2CCOCC2)nc2c1CCCC2 | 15.6% |

| SMILES | inhibition |
| --- | --- |
| COc1ccc(OCCSc2nnc(CC(=O)Nc3cccc(Cl)c3Cl)n2C)cc1 | 23.6% (active) |
| CC(C)NC(=O)CSc1nnc(-c2ccc(F)cc2)c2ccccc12 | 0.8% |
| O=C(N=Nc1c(O)[nH]c2ccccc12)c1cccc(S(=O)(=O)Nc2ccccc2Cl)c1 | 13.3% |
| O=C(Cc1cccs1)NCc1ccccc1 | 3.77% |
| Cc1nc2ccc(Cl)cc2c(-c2ccccc2)c1CC(=O)O | 14.4% |
| CCNC(=S)N(CCc1ccc(S(N)(=O)=O)cc1)C1CC(=O)N(c2ccccc2)C1=O (configuration not stated) | 2.82% |
| O=C(NCc1cccnc1)c1cc([N+](=O)[O-])ccc1N1CCOCC1 | 4.23% |
| O=c1[nH]c2ccc(Br)cc2c(-c2ccccc2)c1N1CCOCC1 | 3.65% |
| COc1ccc(/C=N/N=C2/NC(=O)C(CC(=O)NC(C)C)S2)cc1 (configuration not stated) | 10.2% |
| Cn1c(SCC(=O)N2CCOCC2)nnc1-c1cccc(NC(=O)c2ccccc2)c1 | 16.6% |
| Cc1cccc2cc(C#N)c(SCC#N)nc12 | 4.01% |
| NC(=O)CSc1nc2scc(-c3ccco3)c2c(=O)n1-c1ccccc1 | 18% |
| COc1ccc(C(=O)COc2ccc(F)cc2)c(O)c1C | 0.41% |
| C=C1c2ccccc2NC(=O)N1c1ccc(C)cc1 | -1.9% |
| C=CCn1c(COc2ccc(Cl)cc2)nnc1SCC(=O)N/N=C/c1ccccc1 | 0.22% |
| COc1cc(/C=C2\SC(=N)N(c3ccc4c(c3)OCO4)C2=O)cc(OC)c1O | 5.15% |
| CC/C(C)=C1\SC(N2CCN(c3cccc(C(F)(F)F)c3)CC2)=NC1=O | -4.38% |
| O=c1nc(N2CCCC2)nc(Nc2ccccc2)[nH]1 | 9.86% |
| CCCCCC(=O)N(O)C1CC(=O)N(c2ccccc2)C1=O (configuration not stated) | 11.5% |
| Cc1ccc(NC(=S)NC(=O)/C=C/c2ccco2)c(O)c1 | 10.8% |
| O=CN1N=C(c2ccccc2)CC1c1ccccc1[N+](=O)[O-] (configuration not stated) | 0.38% |

| SMILES | inhibition |
| --- | --- |
| O=C(c1ccc(C(F)(F)F)cc1)C1CCCN(C(=O)CN2C(=O)CSC2=O)C1 (configuration not stated) | -2.21% |
| COc1ccccc1C(=O)N1CCN(Cc2cn[nH]c2-c2ccc(F)cc2F)CC1 | 3.76% |
| CCOC(=O)N1CCN(C(=O)c2cnn3ccccc23)CC1 | 10.3% |
| CC(NC(=O)c1cc(-c2ccc3c(c2)OCO3)nc2ccccc12)C(C)(C)C (configuration not stated) | 3.57% |
| O=c1[nH]c(Cc2ccccc2Cl)nc2ccccc12 | -2.4% |
| O=C1CCCc2c1nc(-c1ccc(F)cc1)n2O | 0.92% |
| Cn1c(SCC(=O)c2ccc(F)cc2)nnc1-c1cnccn1 | -2.54% |
| Cc1cc(C)n2nc(N)c(N=Nc3ccc4c(c3)OCO4)c2n1 | -0.91% |
| COc1ccc(NC(=S)N2CCN(C(=O)C3CCCO3)CC2)c(OC)c1 (configuration not stated) | 1.1% |
| CN(C)CCNc1oc(/C=C/c2ccccc2)nc1C#N | 20.7% |
| C=CCN1C(=O)N/C(=C/c2ccccc2OCC(=O)Nc2ccc(F)cc2)C1=O | 6.37% |
| c1ccc(C2=Nn3c(nnc3-c3ccco3)SC2)cc1 | 7.07% |
| O=C(O)CCC(=O)N1N=C(c2ccco2)CC1c1cccs1 (configuration not stated) | -6.29% |
| COc1ccc(NC(=O)c2cnc(C)cn2)c2ncccc12 | 1.63% |
| CC(c1ccccc1)N1C(=O)/C(=C/c2ccncc2)SC1=S (configuration not stated) | -2.44% |
| O=C(NCc1ccc2c(c1)OCO2)C1CCN(S(=O)(=O)N2CCCCC2)CC1 | 10.8% |
| Cc1ccc(C(=O)C2=C(O)C(=O)N(Cc3ccccc3)C2c2cccnc2)o1 (configuration not stated) | 15.2% |
| CCO[C@@H]1OC(C(=O)N2CCOCC2)=C[C@H](c2ccc(C(F)(F)F)cc2)[C@H]1CCCO | 2.16% |
| C=CCOc1ccc(C(=O)N(Cc2ccc(N(C)C)cc2)C2CCS(=O)(=O)C2)cc1 (configuration not stated) | 13% |
| Nc1nonc1-c1nc2ccccc2n1CC(=O)Nc1ccccc1 | 2.57% |

From PubChem BioAssay AID1445 (SRMLSC, 2008)
